Bioassay records as filed in PubChem BioAssay.
Shown are actives, neighbours in structure and some others; about 11% of the full set was active somewhere.
IL-1B inflam inh = qHTS for Inhibitors of Inflammasome Signaling: IL-1-beta AlphaLISA Primary Screen; activity change, % at 57.5 µM; THP-1 LPS/ATP IL-1B secretion, AlphaLISA, 16 h; active compounds read low; actives 4.7% (n = 360,000); in the data active = activity change below about -50%; inconclusive = mostly about -30% to -49%
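Secreted IL-1B measured by AlphaLISA bead assay after 16 h compound exposure of THP-1 cells; compounds (final up to 57.5 uM) added 1 h before LPS (250 ng/mL) and ATP (1.25 mM) stimulation; lower signal means less secretion.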
Gal4-VP16 FLuc = VP16 counterscreen qHTS for inhibitors of ROR gamma transcriptional activity; Potency, µM (titrated, usually from 53.6 µM), actives largely listed as inhibitors; Drosophila S2 Gal4-VP16 UAS-luciferase, luminescence, 20 h; actives 3.5% (n = 310,000);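 also: Gal4-VP16 expression switched on by copper sulfate through the metallothionein promoter; nearly all actives have a fitted effect of over 50% in size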
SW480 rerep = A quantitative high throughput screen for small molecules that induce DNA re-replication in SW480 colon adenocarcinoma cells | SW480 DNA re-replication, Hoechst DNA content imaging, 48 h | Potency, µM (titrated, usually from 46.1 µM), hits mostly activators | actives 1.8% (n = 340,000) | AID 624297, 2012; also: nearly all actives have a fitted effect of over 55% in size
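First, 250 cells per well were seeded. Next, compound or vehicle (23 nL) was pinned in, plates sat 48 hr at 37 C. Finally Hoechst was added for 40 min before fluorescence scanning.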
MCF10A rerep = A quantitative high throughput screen for small molecules that induce DNA re-replication in MCF 10a normal breast cells; AID 624296, 2012; actives 2.9% (n = 350,000); MCF 10A DNA re-replication, Hoechst nuclear intensity, 48 h; Potency, µM (series often up to 46.1 µM), most hits filed as activators; also: nearly all actives have a fitted effect of over 50% in size
RORgamma inh = qHTS for inhibitors of ROR gamma transcriptional activity | Potency, µM (titrated, usually from 53.6 µM), actives largely listed as inhibitors | Drosophila S2 Gal4-RORgamma UAS-luciferase reporter, 20 h | Nuclear receptor ROR-gamma (Mus musculus), P51450 | actives 5.4% (n = 310,000) | AID 2551, 2010; also: nearly all actives have a fitted effect of over 60% in size
Target sequence (P51450 whole entry, looked up, the tested form may be a part): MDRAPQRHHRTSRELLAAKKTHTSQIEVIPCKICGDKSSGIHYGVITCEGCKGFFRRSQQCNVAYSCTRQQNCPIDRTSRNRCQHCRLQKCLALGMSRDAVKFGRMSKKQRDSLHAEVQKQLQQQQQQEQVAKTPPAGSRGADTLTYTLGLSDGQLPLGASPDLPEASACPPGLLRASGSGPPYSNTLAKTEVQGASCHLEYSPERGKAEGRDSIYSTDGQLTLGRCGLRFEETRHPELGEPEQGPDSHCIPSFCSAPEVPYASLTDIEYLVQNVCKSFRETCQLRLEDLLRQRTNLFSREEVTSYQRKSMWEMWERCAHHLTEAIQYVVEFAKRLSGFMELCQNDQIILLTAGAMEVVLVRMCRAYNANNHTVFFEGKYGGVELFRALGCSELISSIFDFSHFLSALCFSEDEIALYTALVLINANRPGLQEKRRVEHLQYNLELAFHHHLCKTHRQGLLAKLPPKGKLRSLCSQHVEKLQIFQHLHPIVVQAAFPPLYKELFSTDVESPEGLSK
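Read-out: Photinus luciferase luminescence; inhibitors lower reporter signal. Insect Schneider cells with Gal4-ROR gamma fusion under metallothionein promoter, UAS reporter; 700 uM final copper sulfate induction, 20 hr, ambient temperature.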
Numbers stand for hits; [ ] = dose if it differs, or a comment. Unless noted, calls follow the shape of the dose curve; as a rule, active = well fitted curve in the direction sought with a large enough effect; inconclusive = small, poorly fitted or top-dose-only effect, or another doubt; inactive = no such curve, though single readings can be large; an effect the other way counts as inactive or inconclusive.

`COc1ccc(/C=C\C(=O)O[C@@H]2C(O)C(O[C@@H]3OC(C)[C@H](O[C@@H]4OCC(O[C@H]5O[C@H](CO)[C@@H](O)C(O)C5O)C(O)C4O)C(O)C3O)[C@H](OC(=O)[C@]34CCC(C)(C)C[C@@H]3C3=CCC5[C@@]6(C)CC(O)C(O[C@@H]7OC(CO)C(O)[C@H](O)[C@H]7O)[C@@](C)(C(=O)O)C6CC[C@@]5(C)[C@]3(CO)CC4)O[C@H]2C)cc1` (stereo not given in full) gave IL-1B inflam inh -97, SW480 rerep inactive and MCF10A rerep inactive.
Screening COc1ncnc2c1ncn2CCCN1CCN(C(=O)C2CC2)CC1 returned IL-1B inflam inh inactive.
CCOc1ccccc1C(=O)Nc1ccc2nc(N3CCN(c4ncccn4)CC3)cc(C)c2c1 was read as IL-1B inflam inh inconclusive, SW480 rerep inconclusive and MCF10A rerep 8.2µM.
O=C(NCc1ccco1)C1CCN(C(=O)c2cc3sccc3n2Cc2ccc(Cl)cc2)CC1 was read as IL-1B inflam inh -87, Gal4-VP16 FLuc inconclusive, SW480 rerep inconclusive, MCF10A rerep 21µM and RORgamma inh inconclusive.
For NC1=NC(=Nc2ccc(Br)cc2)c2ccccc21 the results were IL-1B inflam inh -100.8, Gal4-VP16 FLuc inactive, SW480 rerep inactive, MCF10A rerep inconclusive and RORgamma inh inactive.
`C=CC[C@H](CC(=O)OC(C)(C)C)C(=O)OC[C@@H]1CCCN1C(=O)[C@@H](CC=C)CC(=O)N[C@H](CO)Cc1ccccc1` gave IL-1B inflam inh inactive, SW480 rerep inactive and MCF10A rerep inactive.
Screening CCCC[C@H](O)c1ccccc1 returned Gal4-VP16 FLuc inactive, SW480 rerep inactive, MCF10A rerep inactive and RORgamma inh inactive.
COc1ccc(C(=O)CSc2nnc(-c3ccco3)c(-c3ccco3)n2)cc1 was read as IL-1B inflam inh inactive, Gal4-VP16 FLuc inactive, SW480 rerep 6.5µM, MCF10A rerep inactive and RORgamma inh inactive.
`COc1ccc(-c2nnc(-c3ccc(N(C)C)cc3)o2)cc1` gave IL-1B inflam inh inconclusive, Gal4-VP16 FLuc inactive, SW480 rerep inactive, MCF10A rerep inconclusive and RORgamma inh 0.794µM.
Screening CC(=O)c1ccc(N2CCC(c3cc(-c4ccc(Cl)cc4Cl)n[nH]3)CC2)c([N+](=O)[O-])c1 returned IL-1B inflam inh -55.1, Gal4-VP16 FLuc inconclusive, SW480 rerep inconclusive, MCF10A rerep inconclusive and RORgamma inh inconclusive.
Screening CC(C)(C)NCC(=Cc1ccccc1)C(=O)c1ccccc1 returned IL-1B inflam inh -101.7, SW480 rerep 5.17µM and MCF10A rerep 1.84µM.
Screening CCCOc1c(Br)cc(C2C3=C(CCCC3=O)N(CC)C3=C2C(=O)CCC3)cc1OC returned IL-1B inflam inh inactive, Gal4-VP16 FLuc inactive, SW480 rerep 16µM, MCF10A rerep inconclusive and RORgamma inh inactive.
Screening Oc1ccc2ccccc2c1CNc1ccc2ccccc2c1 returned IL-1B inflam inh -100, SW480 rerep inconclusive and MCF10A rerep 21µM.
`COCCCNC(=S)N/N=C/c1ccc2c(c1)OCO2` gave IL-1B inflam inh inactive, Gal4-VP16 FLuc inconclusive, SW480 rerep inactive, MCF10A rerep inactive and RORgamma inh 5.6µM.
Screening Oc1ccc(-c2nnc(Nc3cccc(O)c3)c3ccccc23)cc1 returned IL-1B inflam inh inactive, Gal4-VP16 FLuc inactive, SW480 rerep inactive, MCF10A rerep inconclusive and RORgamma inh inactive.
`S=c1[nH]nc(Cc2ccc(Cl)cc2)n1-c1ccc2c(c1)OCCO2` gave IL-1B inflam inh inactive, Gal4-VP16 FLuc inactive, SW480 rerep inactive, MCF10A rerep inactive and RORgamma inh 2.82µM.
Screening COc1cccc(N2C(=O)CC(NNC(=O)c3cccs3)C2=O)c1 (stereo not given) returned IL-1B inflam inh inactive, Gal4-VP16 FLuc inactive, SW480 rerep inactive, MCF10A rerep inactive and RORgamma inh inactive.
Screening O=C(NC1CCCCC1)c1ccccc1NC(=S)NC(=O)C1CC1 returned IL-1B inflam inh inactive, Gal4-VP16 FLuc inactive, MCF10A rerep inactive and RORgamma inh inactive.
Screening C=C1C(=O)O[C@H]2[C@H]1[C@@H](O)CC(=C)[C@@H]1CC(=O)[C@@H](C)[C@H]21 returned IL-1B inflam inh -91.5, Gal4-VP16 FLuc inconclusive, SW480 rerep 4.61µM, MCF10A rerep 11.6µM and RORgamma inh 12.6µM.
Screening O=C1/C(=C/c2ccncc2)SC(=S)N1C1CCS(=O)(=O)C1 (stereo not given) returned IL-1B inflam inh -92, Gal4-VP16 FLuc inconclusive, SW480 rerep inactive, MCF10A rerep 21µM and RORgamma inh 11µM.
`O=C1C(Cc2ccccc2)Nc2ncnc(N3CCc4ccccc4C3)c2N1Cc1ccc(Cl)cc1` (stereo not given) gave IL-1B inflam inh -94, SW480 rerep inconclusive and MCF10A rerep 23µM.
For O=C(c1ccc(Cl)c(Cl)c1)c1cc(-c2ccccn2)c(N2CCOCC2)s1 the results were IL-1B inflam inh inactive, Gal4-VP16 FLuc inactive, SW480 rerep inactive, MCF10A rerep 20.6µM and RORgamma inh inactive.
Screening COc1ccc(/C=N/Nc2nc(C)cc(-c3ccccc3)n2)c(OC)c1 returned IL-1B inflam inh inactive, Gal4-VP16 FLuc 11.2µM, SW480 rerep inactive, MCF10A rerep inactive and RORgamma inh 10µM.
O=C(Nc1nccs1)c1ccc(-c2ccc(F)c(Cl)c2)o1 was read as IL-1B inflam inh inactive, Gal4-VP16 FLuc inconclusive, SW480 rerep inactive, MCF10A rerep inactive and RORgamma inh 7.9µM.
Screening COc1ccccc1NC(=S)NC(=O)C(C)(C)C returned IL-1B inflam inh inactive, Gal4-VP16 FLuc inactive, SW480 rerep inactive, MCF10A rerep inactive and RORgamma inh inactive.
Cc1ccc(CCC(=O)Nc2ccc(N(C)C)cc2)o1 was read as IL-1B inflam inh inactive, Gal4-VP16 FLuc inconclusive, SW480 rerep inconclusive, MCF10A rerep inactive and RORgamma inh 0.562µM.
Screening Cc1nc(Nc2ccc(S(N)(=O)=O)cc2)sc1-c1ccccc1 returned IL-1B inflam inh -80.4, Gal4-VP16 FLuc inactive, SW480 rerep inactive, MCF10A rerep inconclusive and RORgamma inh inactive.
For CCOC(=O)c1cnn(-c2nc(C)nc3sc4c(c23)CCC4)c1N the results were Gal4-VP16 FLuc inactive and RORgamma inh inactive[10 µM].
Screening O=C(Nc1ccc(Cc2ccncc2)cc1)C1CCC(N2C(=O)C3CC=CCC3C2=O)CC1 (stereo not given) returned IL-1B inflam inh -70.6, Gal4-VP16 FLuc inactive, SW480 rerep inactive, MCF10A rerep inactive and RORgamma inh inactive.
For O=C1C(=O)N(C2CCS(=O)(=O)C2)C(c2cccc(O)c2)/C1=C(/O)c1ccc(Cl)cc1 (stereo not given) the results were IL-1B inflam inh inactive, Gal4-VP16 FLuc inactive, SW480 rerep inactive, MCF10A rerep inactive and RORgamma inh inactive.
